21 molecules from ChEMBL document CHEMBL2218924, “A broad activity screen in support of a chemogenomic map for kinase signalling research and drug discovery” (Biochem J, 2013) can be followed below.

In test [1] the target is T1, Serine/threonine-protein kinase NLK (Homo sapiens) (UniProt Q9UBE8).
T1 sequence (whole entry): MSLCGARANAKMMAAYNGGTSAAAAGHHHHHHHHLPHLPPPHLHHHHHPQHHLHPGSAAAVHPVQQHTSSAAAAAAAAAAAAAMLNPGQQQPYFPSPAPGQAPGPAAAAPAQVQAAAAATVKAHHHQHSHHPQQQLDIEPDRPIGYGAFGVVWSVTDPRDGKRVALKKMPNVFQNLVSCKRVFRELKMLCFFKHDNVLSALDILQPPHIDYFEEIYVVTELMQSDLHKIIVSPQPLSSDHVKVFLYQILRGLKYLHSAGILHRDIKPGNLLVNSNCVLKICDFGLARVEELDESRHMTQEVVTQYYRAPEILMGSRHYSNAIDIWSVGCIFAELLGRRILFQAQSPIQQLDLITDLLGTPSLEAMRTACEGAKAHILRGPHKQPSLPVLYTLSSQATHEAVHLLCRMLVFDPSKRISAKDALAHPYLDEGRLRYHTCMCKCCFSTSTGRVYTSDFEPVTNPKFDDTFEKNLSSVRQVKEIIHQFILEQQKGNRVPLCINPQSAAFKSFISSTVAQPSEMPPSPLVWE
As to conditions: at 1 µM.

Test [2] has as its target T1, Serine/threonine-protein kinase NLK (Homo sapiens). As to conditions: at 10 µM.
For test [3], the target named is Serine/threonine-protein kinase PAK 2 (Homo sapiens) (UniProt Q13177). As to conditions: at 1 µM.
Test [4] has the same target. The conditions noted are these: at 10 µM.
Test [5] addresses Serine/threonine-protein kinase PAK 4 (Homo sapiens) (UniProt O96013). As to conditions: at 10 µM.
The target of test [6] is Serine/threonine-protein kinase PAK 5 (Homo sapiens) (UniProt Q9P286). The conditions noted are these: at 1 µM.
For test [7] the target is unchanged. As to conditions: at 10 µM.
The target of test [8] is Serine/threonine-protein kinase PAK 6 (Homo sapiens) (UniProt Q9NQU5). The conditions noted are these: at 1 µM.
The target is the same in test [9]. As to conditions: at 10 µM.
Test [10] addresses PAS domain-containing serine/threonine-protein kinase (Homo sapiens) (UniProt Q96RG2). The conditions noted are these: at 10 µM.
For test [11], the target named is Activated CDC42 kinase 1 (Homo sapiens) (UniProt Q07912). The conditions noted are these: at 1 µM.
For test [12] the target is unchanged. The conditions noted are these: at 10 µM.
In test [13] the target is ALK tyrosine kinase receptor (Homo sapiens) (UniProt Q9UM73). As to conditions: at 1 µM.
The target in test [14] is Ribosomal protein S6 kinase beta-1 (Homo sapiens) (UniProt P23443). As to conditions: at 10 µM.
Test [15] has as its target Serine/threonine-protein kinase Nek7 (Homo sapiens) (UniProt Q8TDX7). As to conditions: at 10 µM.
Test [16] addresses Serine/threonine-protein kinase PAK 4 (Homo sapiens) (UniProt O96013). As to conditions: at 1 µM.
In test [17] the target is Ribosomal protein S6 kinase beta-1 (Homo sapiens) (UniProt P23443). As to conditions: at 1 µM.
Test [18] deals with Serine/threonine-protein kinase Nek6 (Homo sapiens) (UniProt Q9HC98). As to conditions: at 1 µM.
For test [19] the target is unchanged. As to conditions: at 10 µM.
Test [20] has as its target Serine/threonine-protein kinase Nek7 (Homo sapiens) (UniProt Q8TDX7). The conditions noted are these: at 1 µM.

Chain of ALK tyrosine kinase receptor (Homo sapiens) (Q9UM73 19-1620 limits assumed): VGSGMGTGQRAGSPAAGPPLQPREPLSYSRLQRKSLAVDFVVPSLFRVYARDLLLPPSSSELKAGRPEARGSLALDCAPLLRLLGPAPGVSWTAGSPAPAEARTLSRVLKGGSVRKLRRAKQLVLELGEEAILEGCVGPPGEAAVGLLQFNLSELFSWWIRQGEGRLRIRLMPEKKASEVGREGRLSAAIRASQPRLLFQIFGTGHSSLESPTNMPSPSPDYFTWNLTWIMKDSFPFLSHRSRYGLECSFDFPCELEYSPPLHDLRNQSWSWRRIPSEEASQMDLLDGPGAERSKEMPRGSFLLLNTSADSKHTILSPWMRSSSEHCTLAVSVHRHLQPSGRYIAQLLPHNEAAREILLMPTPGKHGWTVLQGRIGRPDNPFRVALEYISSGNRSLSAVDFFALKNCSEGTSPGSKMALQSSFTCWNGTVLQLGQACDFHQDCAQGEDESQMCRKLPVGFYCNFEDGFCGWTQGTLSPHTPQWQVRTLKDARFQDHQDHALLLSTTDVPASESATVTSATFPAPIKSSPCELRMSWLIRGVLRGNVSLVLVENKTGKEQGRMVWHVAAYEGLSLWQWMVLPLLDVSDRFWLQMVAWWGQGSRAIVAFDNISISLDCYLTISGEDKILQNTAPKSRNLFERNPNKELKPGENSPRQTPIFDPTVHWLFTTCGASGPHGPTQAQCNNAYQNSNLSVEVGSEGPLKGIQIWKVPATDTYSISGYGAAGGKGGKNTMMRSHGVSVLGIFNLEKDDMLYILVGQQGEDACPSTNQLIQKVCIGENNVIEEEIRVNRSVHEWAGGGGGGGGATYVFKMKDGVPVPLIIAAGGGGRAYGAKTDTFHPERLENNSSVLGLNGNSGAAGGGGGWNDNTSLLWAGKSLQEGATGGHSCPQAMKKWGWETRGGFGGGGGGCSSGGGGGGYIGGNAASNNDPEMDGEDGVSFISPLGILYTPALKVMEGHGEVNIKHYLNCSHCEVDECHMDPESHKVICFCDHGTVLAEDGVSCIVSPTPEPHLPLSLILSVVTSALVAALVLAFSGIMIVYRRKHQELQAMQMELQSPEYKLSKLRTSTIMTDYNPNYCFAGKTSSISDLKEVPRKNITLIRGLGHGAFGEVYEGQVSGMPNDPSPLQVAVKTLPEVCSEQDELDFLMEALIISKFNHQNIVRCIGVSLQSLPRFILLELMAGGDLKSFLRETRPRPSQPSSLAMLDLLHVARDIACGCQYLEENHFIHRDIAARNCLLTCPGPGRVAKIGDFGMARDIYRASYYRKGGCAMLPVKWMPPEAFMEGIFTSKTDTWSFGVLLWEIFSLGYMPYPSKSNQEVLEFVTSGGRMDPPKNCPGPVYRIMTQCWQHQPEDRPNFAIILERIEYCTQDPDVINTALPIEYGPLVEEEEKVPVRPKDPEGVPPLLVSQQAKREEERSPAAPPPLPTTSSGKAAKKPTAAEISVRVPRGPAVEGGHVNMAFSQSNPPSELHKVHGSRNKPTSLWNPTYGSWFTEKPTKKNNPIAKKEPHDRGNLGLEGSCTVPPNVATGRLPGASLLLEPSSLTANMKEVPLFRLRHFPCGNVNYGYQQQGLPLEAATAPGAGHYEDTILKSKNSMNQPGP
Chain of PAS domain-containing serine/threonine-protein kinase (Homo sapiens) (Q96RG2 whole entry, the tested form may be a part): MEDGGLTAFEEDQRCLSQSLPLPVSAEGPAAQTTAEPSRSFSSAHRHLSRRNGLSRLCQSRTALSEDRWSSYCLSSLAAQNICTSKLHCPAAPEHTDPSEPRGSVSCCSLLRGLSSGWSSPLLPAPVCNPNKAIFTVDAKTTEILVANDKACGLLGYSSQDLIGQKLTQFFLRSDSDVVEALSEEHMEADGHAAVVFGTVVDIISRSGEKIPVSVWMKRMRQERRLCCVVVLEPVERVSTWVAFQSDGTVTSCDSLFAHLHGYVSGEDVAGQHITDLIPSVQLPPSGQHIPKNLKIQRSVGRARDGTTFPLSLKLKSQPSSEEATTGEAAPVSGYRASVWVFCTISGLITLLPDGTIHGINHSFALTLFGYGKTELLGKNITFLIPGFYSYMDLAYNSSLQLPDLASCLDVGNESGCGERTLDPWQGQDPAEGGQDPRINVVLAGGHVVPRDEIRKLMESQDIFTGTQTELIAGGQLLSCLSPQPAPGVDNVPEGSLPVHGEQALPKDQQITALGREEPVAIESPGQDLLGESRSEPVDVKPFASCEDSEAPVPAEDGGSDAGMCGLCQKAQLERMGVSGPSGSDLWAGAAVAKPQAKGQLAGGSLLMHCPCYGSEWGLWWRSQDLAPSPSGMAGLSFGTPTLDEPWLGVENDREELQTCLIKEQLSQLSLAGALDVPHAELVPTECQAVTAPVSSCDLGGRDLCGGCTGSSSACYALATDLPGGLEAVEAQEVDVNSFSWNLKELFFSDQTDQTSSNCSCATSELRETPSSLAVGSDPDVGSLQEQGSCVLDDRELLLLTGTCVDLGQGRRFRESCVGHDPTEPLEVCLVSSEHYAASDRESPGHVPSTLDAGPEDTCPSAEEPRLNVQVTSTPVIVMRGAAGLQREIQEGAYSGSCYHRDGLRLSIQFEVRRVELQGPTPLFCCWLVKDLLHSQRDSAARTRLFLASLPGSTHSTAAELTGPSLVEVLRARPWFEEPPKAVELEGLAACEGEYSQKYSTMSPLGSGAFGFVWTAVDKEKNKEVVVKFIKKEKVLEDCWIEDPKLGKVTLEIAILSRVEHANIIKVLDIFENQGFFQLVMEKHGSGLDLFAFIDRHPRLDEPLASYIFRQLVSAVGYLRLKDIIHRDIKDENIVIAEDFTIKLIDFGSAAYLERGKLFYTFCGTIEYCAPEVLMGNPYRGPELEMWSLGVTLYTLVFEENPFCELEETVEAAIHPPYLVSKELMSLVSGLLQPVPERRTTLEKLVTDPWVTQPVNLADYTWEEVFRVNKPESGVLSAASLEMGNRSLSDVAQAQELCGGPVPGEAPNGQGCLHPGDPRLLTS
Chain of Serine/threonine-protein kinase Nek6 (Homo sapiens) (Q9HC98 whole entry): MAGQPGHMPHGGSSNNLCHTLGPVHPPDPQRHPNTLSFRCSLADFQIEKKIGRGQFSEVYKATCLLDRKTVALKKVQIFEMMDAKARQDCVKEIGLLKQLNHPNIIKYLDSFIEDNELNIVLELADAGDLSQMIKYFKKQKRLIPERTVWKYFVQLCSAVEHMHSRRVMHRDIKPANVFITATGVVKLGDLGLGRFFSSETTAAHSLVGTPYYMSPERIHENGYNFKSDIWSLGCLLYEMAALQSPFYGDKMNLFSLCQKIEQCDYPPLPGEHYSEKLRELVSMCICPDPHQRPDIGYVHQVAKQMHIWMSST
Chain of Serine/threonine-protein kinase Nek7 (Homo sapiens) (Q8TDX7 whole entry, looked up): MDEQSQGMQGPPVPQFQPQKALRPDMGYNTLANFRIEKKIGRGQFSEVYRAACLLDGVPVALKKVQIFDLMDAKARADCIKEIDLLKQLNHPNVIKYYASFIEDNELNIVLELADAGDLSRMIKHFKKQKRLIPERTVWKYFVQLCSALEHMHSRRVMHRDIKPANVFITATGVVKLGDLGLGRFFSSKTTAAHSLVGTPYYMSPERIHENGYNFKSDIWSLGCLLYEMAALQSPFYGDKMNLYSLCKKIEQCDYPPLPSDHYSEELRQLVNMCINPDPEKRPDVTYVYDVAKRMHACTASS
Chain of Serine/threonine-protein kinase PAK 2 (Homo sapiens) (Q13177 whole entry): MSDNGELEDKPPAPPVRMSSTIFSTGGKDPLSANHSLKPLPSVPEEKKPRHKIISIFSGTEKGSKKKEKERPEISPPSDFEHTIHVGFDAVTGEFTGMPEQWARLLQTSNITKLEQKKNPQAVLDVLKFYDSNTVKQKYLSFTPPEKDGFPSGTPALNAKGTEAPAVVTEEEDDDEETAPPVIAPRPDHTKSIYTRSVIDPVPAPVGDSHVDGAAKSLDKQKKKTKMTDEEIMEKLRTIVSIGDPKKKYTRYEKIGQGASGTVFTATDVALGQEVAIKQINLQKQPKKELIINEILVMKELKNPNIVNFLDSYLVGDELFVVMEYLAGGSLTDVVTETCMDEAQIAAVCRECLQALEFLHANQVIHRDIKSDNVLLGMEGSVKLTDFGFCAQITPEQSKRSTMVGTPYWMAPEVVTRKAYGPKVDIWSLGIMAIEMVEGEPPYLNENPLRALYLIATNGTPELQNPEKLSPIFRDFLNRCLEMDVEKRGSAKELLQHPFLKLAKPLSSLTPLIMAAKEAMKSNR
Chain of Activated CDC42 kinase 1 (Homo sapiens) (Q07912 whole entry, looked up): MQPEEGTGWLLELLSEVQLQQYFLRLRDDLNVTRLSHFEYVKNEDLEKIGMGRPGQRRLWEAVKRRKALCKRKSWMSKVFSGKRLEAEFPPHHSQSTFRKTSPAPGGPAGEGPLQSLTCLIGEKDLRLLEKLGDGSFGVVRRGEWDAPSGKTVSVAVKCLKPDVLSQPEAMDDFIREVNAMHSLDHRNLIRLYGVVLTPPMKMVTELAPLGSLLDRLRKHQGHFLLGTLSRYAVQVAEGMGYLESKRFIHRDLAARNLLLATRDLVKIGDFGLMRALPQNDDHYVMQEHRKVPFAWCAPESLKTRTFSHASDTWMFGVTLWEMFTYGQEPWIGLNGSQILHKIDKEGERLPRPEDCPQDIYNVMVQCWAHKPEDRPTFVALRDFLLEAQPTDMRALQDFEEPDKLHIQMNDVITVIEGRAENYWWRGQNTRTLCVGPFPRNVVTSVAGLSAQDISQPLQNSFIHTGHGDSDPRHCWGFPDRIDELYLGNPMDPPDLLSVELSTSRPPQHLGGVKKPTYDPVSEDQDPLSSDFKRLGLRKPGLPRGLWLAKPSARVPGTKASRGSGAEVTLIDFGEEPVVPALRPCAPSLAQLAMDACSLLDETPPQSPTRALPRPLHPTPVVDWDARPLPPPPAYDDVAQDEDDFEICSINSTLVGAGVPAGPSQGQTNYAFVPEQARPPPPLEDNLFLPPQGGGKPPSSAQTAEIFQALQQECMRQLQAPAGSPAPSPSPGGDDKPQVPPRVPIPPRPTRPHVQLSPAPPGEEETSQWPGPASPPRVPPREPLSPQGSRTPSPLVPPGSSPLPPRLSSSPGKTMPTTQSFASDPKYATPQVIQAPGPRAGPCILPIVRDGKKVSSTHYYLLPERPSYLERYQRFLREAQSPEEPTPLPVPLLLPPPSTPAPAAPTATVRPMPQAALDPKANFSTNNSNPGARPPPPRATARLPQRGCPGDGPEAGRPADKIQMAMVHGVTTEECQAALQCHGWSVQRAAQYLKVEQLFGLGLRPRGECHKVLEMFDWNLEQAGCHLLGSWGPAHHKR

Regarding `CSc1nc(-c2ccc(F)cc2)c(-c2ccnc(NC(C)c3ccccc3)c2)[nH]1` (stereo unspecified), the residual activity in [1] was 69%; in test [2], 14%; in test [3] it was 100%; in [4], 87%; in test [5], 92%; in [6], 102%. The residual activity amounted to 83% in [7]; 96% in [8]; 81% in test [9]; 64% in test [10]; 90% in [11]; 50% in test [12]. The residual activity in test [13] was determined as 82%.

As for `O=C1C(Cl)=C(N2C(=O)CCC2=O)C(=O)c2ccccc21`, the residual activity in test [14] was 67%; in test [15] it was 96% (inactive); in test [1], 95%; in test [2] it was 88%; in test [3], 101%; in [4], 98%. The residual activity is 95% in [16]; 96% in [5]; 99% in test [6]; 84% in [7]; 93% in test [9]; 122% in test [10]. The residual activity in [11] turned out to be 78%; in test [12] it was 69%; in [13], 65%.

Turning to `CC(C)[C@H](CO)Nc1nc(Nc2cc(N)cc(Cl)c2)c2ncn(C(C)C)c2n1`, the residual activity in test [17] was 86%; in test [14] it was 39%; in [6], 57%; in test [7], 12%; in test [8] it was 26%; in [9] it was 5%. Further, the values for the residual activity in test [11] and in test [12] were 29% and 9%, respectively.

As for `O=C(CCCc1ccc(-c2ccccc2F)cc1)Nc1ccc(O)cc1`, the residual activity was 112% (inactive) in test [18]; 127% in test [19]; 106% in test [1]; 100% in test [2]; 106% in test [3]; 103% in [16]. Moreover, the residual activity is 91% in test [5]; 104% in test [6]; 95% in test [7]; 96% in test [8]; 103% in test [9]; 108% in test [10]. Also, the residual activity in [11] amounted to 89%; in test [12], 75%; in test [13] it was 88%.

Take `O=c1cc(N2CCOCC2)oc2c(-c3ccccc3)cccc12`: the residual activity in test [14] was 63%; in test [2], 72%; in test [9], 77%; in test [10], 59%; in test [11], 76%; in test [12] it was 58%. In test [13], the residual activity was 73%.

Take `CN(C)S(=O)(=O)c1ccc2c(c1)/C(=C/c1cc3c([nH]1)CCCC3)C(=O)N2`: the residual activity in test [18] was 115% (inactive); in test [19], 114%; in test [20] it was 111% (inactive); in [1] it was 91%; in test [2], 93%; in test [16], 74%. The residual activity in [5] was determined as 69%; in test [8], 76%; in test [9], 50%; in test [11] it was 13%; in test [12] it was 8%; in test [13], 44%.

For `CCCCc1c(-c2ccc(OC)cc2)[nH]c2nccnc12`, the residual activity is 70% in [14]; 113% (inactive) in test [18]; 100% in test [19]; 112% (inactive) in [15]; 83% in test [1]; 112% in [3]. Also, the residual activity in test [4] was 103%; in test [16], 60%; in test [5], 68%; in [6] it was 63%; in [7], 64%; in test [8], 92%. The residual activity came out at 60% in [9], 24% in [11], 5% in test [12] and 70% in [13].

For `NC(=O)c1ccc(-c2nc(-c3ccc4c(c3)OCCO4)c(-c3ccccn3)[nH]2)cc1`, the residual activity in test [17] turned out to be 74%; in test [14], 86%; in [16], 99%; in test [5], 98%; in [11] it was 79%; in test [12], 68%. The residual activity in test [13] is 74%.

Take `CCN(CC)CCNC(=O)c1c(C)[nH]c(/C=C2\C(=O)Nc3ccc(Cl)cc32)c1C`: the residual activity in [17] was determined as 24%; in [14], 4%; in test [16], 52%; in test [5], 11%; in [6] it was 30%; in test [7], 8%. Moreover, the residual activity in [8] is 73%; in test [9], 28%; in test [10] it was 49%; in [11], 25%; in test [12], 1%; in test [13] it was 8%.

In the case of `CC(C)N(CCC(=O)c1ccc2ccccc2c1)Cc1ccccc1`, the residual activity in test [17] came out at 77%; in [14] it was 53%; in test [4], 81%; in test [16], 88%; in [5] it was 79%; in test [11], 68%. In addition, the figures for the residual activity in test [12] and in test [13] were 63% and 74%, respectively.

Regarding `COc1ccc(COc2ccc(Cc3cnc(N)nc3N)cc2OC)cc1`, the residual activity in test [17] was 80%; in test [14], 51%; in test [7] it was 100%; in [11], 79%; in [12], 68%; in test [13], 74%.

As for `O=c1c(-c2ccc(F)cc2)c(-c2ccncc2)[nH]n1-c1ccc(Cl)cc1`, the residual activity in test [17] is 129%; in [18], 101% (inactive); in test [1] it was 42%; in test [2] it was 12%; in test [12] it was 66%.

In the case of `N#C/C(=C\c1ccc(O)c(O)c1)C(=O)NCc1ccccc1`, the residual activity was 65% in [14]; 101% (inactive) in [20]; 125% (inactive) in test [15]; 103% in test [3]; 85% in test [4]; 85% in [7]. In addition, the residual activity in [10] was determined as 55%; in test [11] it was 88%; in test [12], 62%.

As for `COc1ccc(CNC(=O)Nc2ncc([N+](=O)[O-])s2)cc1`, the residual activity in test [18] was 114% (inactive); in test [19] it was 103%; in test [10] it was 110%; in [11], 77%; in test [12] it was 55%; in [13] it was 70%.

For the molecule `CCCCc1c(-c2ccc(O)cc2)[nH]c2nccnc12`, the residual activity turned out to be 88% in test [17]; 54% in test [14]; 88% in test [1]; 59% in [2]; 56% in test [6]; 36% in [7]. The residual activity in [8] was determined as 94%; in [9], 47%; in test [11], 26%; in test [12], 6%; in test [13], 71%.

As to `NC(=O)c1cccc(-c2cc(Nc3ccc(OC(F)(F)F)cc3)ncn2)c1`, the residual activity in test [17] was found to be 97%; in test [14], 74%; in test [1], 94%; in [2], 40%; in test [6] it was 92%; in [7], 84%. The residual activity in [12] came out at 86%.

Take `O=C(Nc1nc2ccccc2n1CCN1CCOCC1)c1cccc([N+](=O)[O-])c1`: the residual activity in test [10] stood at 84%; in test [11], 81%; in test [12], 55%; in [13], 70%.

For `CN([C@@H](Cc1ccc(OS(=O)(=O)c2cccc3cnccc23)cc1)C(=O)N1CCN(c2ccccc2)CC1)S(=O)(=O)c1cccc2cnccc12`, the residual activity in [1] is 100%; in [2] it was 99%; in test [4] it was 98%; in test [6] it was 115%; in test [7] it was 72%; in test [8], 84%. Moreover, the residual activity stood at 50% in test [9], 79% in [10], 100% in test [11] and 74% in test [13].

`NCCNc1ncc(C(N)=O)c(Nc2cccc(C(F)(F)F)c2)n1`: the residual activity in test [19] is 111%; in test [1] it was 106%; in test [2], 81%; in test [16], 49%; in [5], 9%; in test [6], 48%. Moreover, the residual activity in [7] was found to be 9%; in test [8], 63%; in [9], 18%; in test [10], 40%; in test [11] it was 70%; in [12] it was 16%.

With `CCOc1nc(NC(=O)Cc2cc(OC)ccc2OC)cc(N)c1C#N`, the residual activity in [17] is 140%; in test [14] it was 100%; in test [8], 100%; in test [9], 77%; in [11] it was 73%; in test [12], 58%. Moreover, the residual activity in [13] was 81%.

Take `Cc1cc(C)c(/C=C2\C(=O)Nc3ccccc32)[nH]1`: the residual activity in [20] is 101% (inactive); in test [5], 69%; in test [9] it was 62%; in test [11] it was 52%; in [12] it was 18%; in test [13], 37%.
